TROY NFkB inh = inhibitors of TROY-dependent NF-kB signaling; Q293 LMP1-TROYcd NF-kB luciferase reporter, 4 h; inhibition, % at 10 µM; 0.98% of 360,000 active;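 active = compounds whose plate-normalised and pattern-corrected inhibition of the luciferase reporter signal at the single screening dose is 50% or more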
HSP90 refold inh = HSP90 refolding inhibition in rabbit reticulocyte lysate. luciferase refolding luminescence, 3 h. inhibition, % at 5.6 µM. 0.91% of 290,000 active. AID 1789;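 active = inhibition above the screen-wide mean plus 3 SD, computed separately per campaign, cut at about 16% in these data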;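 also: inhibitors lower the luminescence because luciferase stays unfolded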
C8 TRAIL sens = caspase-8 TRAIL sensitization. inhibition (viability loss, TRAIL sensitization), % at 10 µM. AID 624354. NB7+C8 cells + TRAIL, ATPlite viability luminescence. 1% of 360,000 active;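 active = compounds causing at least 50% loss of cell viability in the single-dose screen, relative to plate controls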
TWEAK Fn14 block = blocks TWEAK-Fn14 interaction in a reporter cell assay. TWEAK-stimulated Fn14 reporter cells, luciferase luminescence, 8 h. inhibition, % at 10 µM. 2% of 360,000 active. AID 1159606; in the data active = inhibition above about 50%
Platelet DG rel = platelet dense granule release activity; human platelet-rich plasma, SFLLRN dense granule ATP release, luminescence; inhibition, %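 (compounds screened at 7.5 µM in platelet-rich plasma)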; 0.22% of 300,000 active;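 active = mean replicate score, as percent of positive control, at or above 50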
PPC-1+TRAIL kill = PPC-1 cancer cell killing with TRAIL present; PPC-1 cells + TRAIL, ATPLite viability luminescence; cell killing (% activity), % at 4 µM or 5 µM; 0.41% of 220,000 active;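 active = cell killing above 50% in the first pass at 4 µM, then a duplicate retest at 5 µM averaging 50% or more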
PPC-1 tox = kills PPC-1 cells. PPC-1 viability, ATPlite luminescence, overnight. cytotoxicity, % at 5 µM. shares compounds with PPC-1+TRAIL kill. 50% of 1,200 active;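 active = reconfirmed compounds whose average cytotoxicity reaches 50% or more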
Each line names hits and unclear results; the compound was inactive in the other large screens (follow-up assays come after a bar, where shown). The list is not random: actives were taken first. Their share in the collection is about 3.5%.

O=C(Nc1nnc([C@H]2C[C@H](O)[C@@H](CO)O2)s1)Nc1cccc2c1CCCC2	none (no result: HSP90 refold inh, Platelet DG rel, PPC-1+TRAIL kill)
Cc1cc(C)c(OCC(=O)Nc2ccc(NC(=O)c3ccco3)cc2)c([N+](=O)[O-])c1	none (no result: Platelet DG rel)
CC1C2NC(=O)N(Cc3ccccc3)C1(C)Oc1ccccc12 (stereo not drawn)	none | PPC-1 tox inactive
Cc1nc2cc(Nc3nnc(-c4ccccc4)c4ccccc34)ccc2n1C	C8 TRAIL sens 75, PPC-1+TRAIL kill 71 | PPC-1 tox 70
Cc1ccc(S(=O)(=O)/N=C2\C(=O)c3ccccc3C([O-])=C2n2cc[n+](CCC(C)C)c2)cc1	none
COc1ccc(CN(C)C(=O)Cc2ccc(OC)c(S(=O)(=O)N3CCOCC3)c2)cc1	none (no result: HSP90 refold inh, PPC-1+TRAIL kill)
Cc1cccc(C)c1Nc1ncnc(N)c1[N+](=O)[O-]	none
CCOC(=O)C1=NOC2COC3(CCN(c4ncccn4)CC3)OCC12 (stereo not drawn)	none
O=C(NCCO)c1ccc2c3n(nc2c1)-c1ccccc1CO3	C8 TRAIL sens 70, PPC-1+TRAIL kill 71 (no result: HSP90 refold inh) | PPC-1 tox 70
CCCCNC(=O)CSc1nc(N)c(C(=O)Nc2ccc(OC)cc2)s1	none
c1ccc(-c2c3ccccc3nc3[nH]c4ccccc4c23)cc1	none
c1cncc(-c2nc3cc4ccccc4cc3[nH]2)c1	C8 TRAIL sens 66, PPC-1+TRAIL kill 61 | PPC-1 tox 66
O=S1(=O)N=C(Nc2nc3c(s2)CCCC3)c2ccccc21	C8 TRAIL sens 75, PPC-1+TRAIL kill 60 (no result: Platelet DG rel) | PPC-1 tox 60
CCn1c(SCC(=O)N/N=C/c2ccc(OC)c(OC)c2)nc2ccccc21	none
CC(C)(C)c1cc(N2CCOCC2)n2ncc(-c3ccc(Cl)cc3)c2n1	none (no result: PPC-1+TRAIL kill)
CN(C)CCn1c2c(c(SCC(=O)Nc3ccc4c(c3)OCCO4)nc1=O)CCCC2	none (no result: HSP90 refold inh, PPC-1+TRAIL kill)
CN(C)CCNC(=O)Cn1nc(C(F)F)cc1C1CC1	none | PPC-1 tox inactive
CCC(C)(O)C(=O)N[C@H]1CCCN1C(=O)/C=C/c1ccccc1 (stereo partly drawn)	none (no result: HSP90 refold inh, Platelet DG rel, PPC-1+TRAIL kill)
COc1ccc(NC(=O)c2cc([N+](=O)[O-])ccc2O)cc1	TROY NFkB inh 87, HSP90 refold inh 81, C8 TRAIL sens 91, TWEAK Fn14 block 104, Platelet DG rel 72, PPC-1+TRAIL kill 75 | PPC-1 tox 77
Cc1csc2c(N3CCN(C(=S)Nc4ccc(C(F)(F)F)cc4)CC3)ncnc12	none
Cn1ncc(Cl)c1C(=O)NNC(=O)Nc1cccc2ccccc12	none (no result: Platelet DG rel, PPC-1+TRAIL kill)
COc1ccc(S(=O)(=O)N2CCCCCC2)cc1C(=O)NCCOc1ccc(C)cc1	none (no result: HSP90 refold inh, PPC-1+TRAIL kill)
COc1cc(NC(=O)c2cc(Cl)ccc2Cl)ccc1-c1cc2ccccc2oc1=O	none
CCCCCCCCCCOC(=O)Cn1c(COc2ccc(Cl)cc2)[n+](C)c2ccccc21	none (no result: PPC-1+TRAIL kill)
Cc1ccccc1N=CC1=C(O)c2ccccc2C1=O	TROY NFkB inh 78, C8 TRAIL sens 90, TWEAK Fn14 block 106, Platelet DG rel 58, PPC-1+TRAIL kill 84 | PPC-1 tox 82
C/C=C/c1ccc(OCCCCOc2ccc(OC)cc2)c(OC)c1	none
CN(CCc1ccccc1)C(=O)c1cccc(NC(=O)Cc2cccc(NC(=O)C3CCCN(C(=O)C4CC4)C3)c2)c1 (stereo not drawn)	none (no result: HSP90 refold inh, Platelet DG rel, PPC-1+TRAIL kill)
CSc1cc(-c2ccccc2)n(Cc2c(Cl)cccc2Cl)c(=O)c1C#N	none
COc1ccc(-c2cc3c(nn2)-c2ccccc2C3=O)cc1	TROY NFkB inh 59, C8 TRAIL sens 87, TWEAK Fn14 block 92, Platelet DG rel 55, PPC-1+TRAIL kill 89 | PPC-1 tox 89
COc1cccc2sc(Nc3nc(-c4ccccn4)cs3)nc12	TWEAK Fn14 block 104 | PPC-1 tox inactive
CC(C)C[C@@H]1CC2=C(C(=O)OC(C)(C)O2)[C@H](CCc2ccccc2)O1	none (no result: HSP90 refold inh, Platelet DG rel, PPC-1+TRAIL kill)
CCCCN(C(=O)CSc1nnc(Nc2ccc(C)c(C)c2)s1)c1c(N)n(Cc2ccccc2)c(=O)[nH]c1=O	none | PPC-1 tox inactive
O=C(CSc1nccn1-c1ccccc1)c1ccc(Cl)cc1	none
COc1ccc(N2CCN(C(C)C(=O)N(C)Cc3ccccc3)CC2)cc1 (stereo not drawn)	none (no result: PPC-1+TRAIL kill)
Cc1ccc(-c2nc3cc(N)ccc3o2)c(C)c1	C8 TRAIL sens 58 | PPC-1 tox inactive
CC(C)n1ncc(N2CCOCC2)c(Cl)c1=O	none (no result: PPC-1+TRAIL kill)
Cc1cc2nc(-c3ccc(SCC(=O)N4CCN(C(=O)c5ccco5)CC4)nc3)[nH]c2cc1C	C8 TRAIL sens 74, PPC-1+TRAIL kill 65 | PPC-1 tox 63
c1ccc2c(c1)CCN(c1ncnc3nc[nH]c13)C2	none
O=C(c1ccc2c(=O)n3c(nc2c1)CCCCC3)N1CCN(c2cccc(Cl)c2)CC1	none (no result: PPC-1+TRAIL kill)
Cc1cc(C(=O)CN2C(=O)C3CC=CCC3C2=O)c(C)n1-c1ccccc1 (stereo not drawn)	C8 TRAIL sens 63, TWEAK Fn14 block 56 | PPC-1 tox 53
O=C(N/N=C/c1ccc(F)cc1)c1ccc(-n2cnnn2)cc1	none (no result: HSP90 refold inh, Platelet DG rel, PPC-1+TRAIL kill)
COc1ccccc1NS(=O)(=O)c1cc(NC(=O)c2cccc(S(=O)(=O)N(C)C)c2)ccc1N1CCOCC1	none (no result: HSP90 refold inh, Platelet DG rel, PPC-1+TRAIL kill)
Cc1ccc(C(=O)/C=C/Nc2cccc(O)c2)cc1	C8 TRAIL sens 83, PPC-1+TRAIL kill 88 | PPC-1 tox 88
CC1CC(=O)Nc2ccccc2N1C(=O)Nc1ccc(F)cc1 (stereo not drawn)	none | PPC-1 tox inactive
CCN(CC(=O)Nc1ccc(NC(C)=O)cc1)C(=O)CN1C(=O)C2CCCCC2C1=O (stereo not drawn)	none (no result: HSP90 refold inh, Platelet DG rel, PPC-1+TRAIL kill)
COCc1nnc(NC(=O)c2sc3ccccc3c2Cl)s1	none | PPC-1 tox inactive
COC(=O)Cc1ccc(NC(=S)N2CCCC(C)C2)cc1 (stereo not drawn)	PPC-1+TRAIL kill 68 | PPC-1 tox 70
O=C(NCc1ccc2c(c1)OCO2)c1cc(-c2ccccc2)on1	none (no result: Platelet DG rel) | PPC-1 tox inactive
Cc1ccc(OCc2ccc(C(=O)N3CCCC3)o2)c([N+](=O)[O-])c1	none (no result: PPC-1+TRAIL kill)
COc1ccc(CCNC(=O)C2CCN(S(=O)(=O)c3ccc(SC)cc3)CC2)cc1	none (no result: PPC-1+TRAIL kill)
CCN(C(=O)COC(=O)C1CCN(S(=O)(=O)c2ccc3c(c2)OCCO3)CC1)C1CCCCC1	none (no result: HSP90 refold inh, PPC-1+TRAIL kill)
Cc1ccc(S(=O)(=O)NC2CCCC(C(=O)O)C2)cc1 (stereo not drawn)	none | PPC-1 tox inactive
O=C(/C=C/Nc1cccc(O)c1)c1ccccc1	C8 TRAIL sens 67, PPC-1+TRAIL kill 74 | PPC-1 tox 72
CCc1c(C)sc(NC(=O)c2cc(CC(C)C)on2)c1C#N	none | PPC-1 tox inactive
CC(C)(C)n1nc(-c2ccc(F)cc2)c2c(N)ncnc21	none
O=C(Nc1nc2cc3c(cc2s1)OCO3)c1cccc(N2C(=O)CCC2=O)c1	C8 TRAIL sens 56 | PPC-1 tox 58

Assay outcomes from PubChem BioAssay.
